Measurements from ChEMBL document CHEMBL4513216, “Probing the Open Global Health Chemical Diversity Library for Multistage-Active Starting Points for Next-Generation Antimalarials” (ACS Infect Dis, 2020).
About 8,600 (12%) of roughly 69,000 compounds showed an effect of 50% or more. The list comes from a sample in which strong results are over-represented; it also holds similar structures and randomly drawn compounds.

test system: Plasmodium berghei; assay: Screen against P. berghei liver stage (PbLuc), transformed with Luciferase, at 10uM; assay type: functional, HepG2; conditions: tested at 10 uM

SMILES | INHIBITION [%]
CCS(=O)(=O)NCCCNCc1c(C)nn(C)c1N(C)C | 23.25
CC(C)NC(=O)c1nnn(-c2cccc(C(F)(F)F)c2)c1C1CC1 | 58.5
c1cc(-c2nnc(C3(c4ccc5c(c4)OCO5)CCOCC3)o2)ccn1 | 40.7
CN(C)c1nc(CNC(=O)Nc2cccc([S+](C)[O-])c2)cs1 (centres undefined) | 12.4
O=C(OCc1ccccc1)N1CC[C@H]2CC(CO)O[C@@H]2C1 (some centres undefined) | 78.3
COc1ccc2oc(C(C)NC(=O)NC3CCN(C)CC3)c(C)c2c1 (centres undefined) | 2.4
CCOC(=O)[C@@H]1[C@@H](c2ccccc2)CN2CCN(C(C)=O)C[C@H]12 | 51
COc1ccc(-c2nc(CCNC(=O)NC3CCC(O)CC3)co2)cc1 (centres undefined) | 50.6
Cc1cnn(C(C)C(=O)NCC2CCN(c3cnn(C)c(=O)c3)CC2)c1 (centres undefined) | -9.08
O=C(NCCOc1ccc2c(c1)OCO2)C1CC(=O)N(C2CC2)C1 (centres undefined) | 31.9
O=C(CCc1cc(O)no1)N1CCC(Cc2ccc(F)cc2)CC1 | -3.12
CC(NC(=O)CCn1c(=O)oc2ccccc21)c1ccccn1 (centres undefined) | 8.65
COc1ccc(-n2nc(C3CC3)nc2CCn2cnnn2)cc1 | 52.5
O=S1(=O)C[C@@H]2[C@H](C1)N(Cc1cc(Cl)cc(Cl)c1)CCN2CCO | 30.7
O=C(NCCNc1cnccn1)c1scnc1Cl | 53.3
CSc1ncccc1C(=O)N1CCCC1c1ccc(C(=O)N(C)C)s1 (centres undefined) | 65.2
CS(=O)(=O)NCC1CCCCN1C(=O)c1cccc(C(F)(F)F)c1 (centres undefined) | 30.6
COC(=O)NCC(=O)N1CCCn2nc(CN3CC[C@H](F)C3)cc2C1 | 59.1
COCC(=O)N1CCC2(COCc3cnc(NCc4ccco4)nc32)C1 (centres undefined) | 24.3
Cc1cc(Cc2cccc(C(F)(F)F)c2)cc(C2CCCNC2)n1 (centres undefined) | 80.5
Cn1cc(-c2nnn3c2COC(CNC(=O)c2cccs2)C3)cn1 (centres undefined) | 8.64
O=C(Cc1ccccn1)N1CCC2(CC1)CN(c1ccccn1)CCO2 | 21.7
CN(C)S(=O)(=O)N1CCCCCC1c1cc(-c2ccc(F)cc2)no1 (centres undefined) | 38.4
COCC(=O)NCC1CCC(c2nnc(-c3cccnc3)o2)CC1 (centres undefined) | -8.58
COC(=O)c1ccc(OC)c(Cn2cc(Br)cn2)c1 | 20.6
CS(=O)(=O)CCCN1CCSCC1c1ccc(Cl)cc1 (centres undefined) | 31.9

SMILES | INHIBITION [%]
CNc1cccc(C2CCCN(C(=O)c3cccnc3)C2)n1 (centres undefined) | 35.2
Clc1ccc2nncc(N3CCCCC3)c2c1 | -0.991
Cc1ccc(NC(=O)[C@H]2C[C@H](C(=O)O)CN(CC3CC3)C2)cn1 | 39.4
Cc1nn(C)c(C)c1C1CCCN1C(=O)c1nccnc1N (centres undefined) | 12.7
Cc1nc(N(C)C)cc(C2(C)CCCNC2)n1 (centres undefined) | 8.42
CCc1cc(CNC(=O)NCC(c2ccco2)N2CCCC2)[nH]n1 (centres undefined) | 36.6
CN(C)CCNC(=O)c1cc(-c2cnc(N3CCOCC3)nc2)cn1C | 19.4
CC(C)Cn1cc(NCc2cscn2)cn1 | -24.5
CCOCCN1CCN(CC2(O)CCCCC2)CC1 | 10.6
Cc1ccc(-c2ccnc(NCC(O)c3ccc(O)cc3)n2)c(C)n1 (centres undefined) | 37.8
Cn1cc(C(=O)Nc2ccc3c(c2)N(C(=O)c2ccco2)CC3)nn1 | 20.1
Cc1nnc2n1CC(CNc1cnc3ccccc3n1)CC2 (centres undefined) | 60.1
Cn1cc2ncn(CCNc3cccnc3)c(=O)c2n1 | 31.6
COc1cccc2c3c(c(=O)n(C)c12)CCC(C)(C)O3 | 12.3
CN1CC2(CCCN(Cc3ccc(Oc4ccccc4)cc3)C2)OC1=O (centres undefined) | 55
Cc1ccsc1CNC(=O)CCc1c(C)nc2cc(O)nn2c1C | 40.2
Cc1nc[nH]c1-c1nccn1CCN1CCOC1=O | 55.5
Cc1nc(N2CCN(C(=O)CC3CCCC3)CC2)c2cnn(C)c2n1 | 0.0944
O=C(O)CCC(=O)Nc1nn(Cc2ccc(F)cc2)cc1Cl | 46.6
COc1cc(N2CCOC(c3ccc(F)cc3)C2)ncn1 (centres undefined) | 55.2
Cc1cc(OCC(N)=O)ccc1NC(=O)C(C)Cc1ccccc1F (centres undefined) | 39.6
O=C(c1ccc2c(c1)CCCC2)N1CCn2ncnc2C1 | -0.275
Cc1ccccc1NC(=O)NCC(C)(O)c1cccs1 (centres undefined) | 48.8
COCCO[C@H]1CCN(C(=O)c2ccoc2C)[C@H]1Cc1cnn(C)c1 | 14.1
N#Cc1cccc(Cl)c1NC1CCN(CC(N)=O)CC1 | 13.2
CCc1nnc(CN(C)Cc2cccc(C(=O)Nc3cnn(C)c3)c2)o1 | 28.7

SMILES | INHIBITION [%]
Cc1cc(CN2CCN(C(=O)NCc3csc(C)n3)CC2)no1 | 26.4
COc1c(CNC2CCOc3c(Cl)cccc32)c(C(C)C)nn1C (centres undefined) | -69
Cc1c[nH]c(CN2CCOC(c3ccc(Cl)cc3)C2)c(C)c1=O (centres undefined) | 79.3
Fc1ccc(CN2CCCn3cnc(COCC4CC4)c3C2)cc1 | 45.8
COc1ccc2oc(-c3cn(C)nc3C)c(O)c(=O)c2c1 | 8.49
Cn1cccc1C(O)CNS(=O)(=O)c1ccccc1F (centres undefined) | 51
CSc1ccc(CNC(=O)NCC(O)c2cccc(F)c2)cc1 (centres undefined) | 19.6
Cc1c[nH]nc1C1CCN(C(=O)CC2CCCC2)C1 (centres undefined) | -136
CCn1ncc2c1CN(C(=O)c1cscn1)CC2COC (centres undefined) | 45.1
CN(Cc1noc(C(C)(C)C)n1)Cc1ccccc1N1CCCCC1 | 90.4
COc1ccc(C(=O)Nc2ccccc2C(C)C)c(OC)n1 | -17.2
Cc1nc(C)c(C(=O)N2Cc3ccccc3OCC2CN(C)C)o1 (centres undefined) | 11.8
CC(C)COCc1cncc2c1CCN(C(=O)c1cscn1)C2 | 18.6
CCN1CCN(C(=O)c2cc(NC(=O)c3ccccc3)n(C)n2)CC1 | 75.7
Clc1ccccc1Cc1noc(CN2CCCC(CN3CCCC3)C2)n1 (centres undefined) | 42.8
Cc1cc(C)nc(N2CC=C[C@@H]2C(=O)NCc2ccc3c(c2)OCO3)n1 | 4.41
CN(Cc1cnn(C)c1)C(=O)NCC1CCS(=O)(=O)C1 (centres undefined) | -22.3
CCOC(=O)c1nc(CC(=O)Nc2ccccc2)no1 | 45.5
CC(=O)N1CCC2(CCCN(C(=O)c3ccccc3)C2)C1 (centres undefined) | 22.2
O=C1NCC2(CCCN(C(=O)c3ccc4c(c3)OCCO4)CC2)O1 (centres undefined) | 42.6
Cc1cnn(CCNCc2ccc(C#N)cc2)c1 | 6.8
O=C(c1ccccc1)N(CC1CC1)c1cccnc1 | 39.7
CCN1CCN(Cc2c(-c3ccco3)[nH]c3ncccc23)CC1 | 29.3
CC(C)c1nnc2n1CC(CNCc1nnc(C(C)(C)C)o1)CC2 (centres undefined) | 3.77
Cc1cnn(CCNCc2ccccc2OCc2ccncc2)c1 | -15.5
c1ccc(C(CNc2ncccn2)N2CCOCC2)nc1 (centres undefined) | 3.48

SMILES | INHIBITION [%]
CCc1nccn1C1CCCN(C(=O)c2ccnc(N(C)C)c2)C1 (centres undefined) | 65.85
O=C(NCc1cccnc1N1CCCC(O)C1)c1ccc2[nH]nnc2c1 (centres undefined) | 18.6
CN(C)C(=O)N1C[C@H]2CC[C@@H](C1)N(Cc1nnc(C3CC3)o1)C2 | 28
O=C([C@H]1CCCO1)N1CCN(CCn2cccn2)c2ncccc2C1 | 30.3
Cc1cnc(C(=O)NCc2cccnc2OC(C)C)cn1 | 33.7
CN(C)c1nccc(N2CCO[C@H]3CN(CC4CCOCC4)C[C@H]32)n1 | 36.8
CC(C)c1nc(S(=O)(=O)N(C)c2ccc(F)cc2)c[nH]1 | 54.8
Cc1nc(-c2ccccc2)ccc1C(=O)N1CCn2c(C)nnc2C1 | -0.758
CCC(=O)N1CCC(Cc2ccccc2-c2ccncc2)(C(N)=O)C1 (centres undefined) | 7.52
C=Cn1ncc(CN2C[C@@H]3C[C@@H](O)CN3C[C@H]2Cc2ccccc2)c1C | 13
CC(C)c1n[nH]c(C(=O)Nc2ccccn2)c1Br | 67.4
O=C(c1cc2c([nH]c1=O)CCC2)N1CCCC1c1ccc(F)cc1 (centres undefined) | 20.6
COCCN1C(=O)CCC12CCC(NCc1cccc(C)n1)CC2 (centres undefined) | 41
Cc1nc(CN2C(=O)CCC23CCN(Cc2ccoc2)CC3)cs1 | -30
Nc1nc2c(c(N3CCCC3)n1)CCN(Cc1ccccn1)CC2 | 41.5
CC(NC(=O)C1CCCCC1)c1cc(O)nc(-c2cccnc2)n1 (centres undefined) | -6.002
O=C(CCc1ccc(Cl)s1)NCc1nnc2n1CCCCC2 | 5.9
Cc1ccc(CN(CC(=O)NCC2CCOC2)c2ccc(F)cc2)o1 (centres undefined) | 7.39
CN1CC[C@H]2[C@H](C[C@@H](Cn3cncn3)N2c2nccs2)C1 | 69.7
CCc1noc(C2CCCCN2C(=O)c2cccs2)n1 (centres undefined) | 9.32
Cc1ccc(CN(Cc2[nH]cnc2C)C2CC(C)(C)NC(C)(C)C2)o1 | 38.2
CC(=O)N1Cc2ccccc2C[C@H]1C(=O)N(C)Cc1ccccn1 | 40.7
Cn1cnc2c1CCN(Cc1csc(Cc3ccccc3)n1)C2 | -3.7
CC(=O)NC1CCCN(Cc2ccc(OCc3ccccn3)cc2)C1 (centres undefined) | 41.8
CC(Cn1ccnc1)NC(=O)NCCc1cccs1 (centres undefined) | -17.08
CCC(CC)C(=O)NCc1cnn(CC)c1 | 20.1
